Records with an inconclusive call do not appear. Activity calls are given as the source filed them. How the source made its calls: active means hit-call score of the fitted dose curve at least 0.9, where 1 is the maximum; inconclusive means response in the unintended direction; inactive means score below 0.9.
experiment: ATG_M_19_TRANS: Attagene TRANS-FACTORIAL HepG2 Assay for M19 Transcription Factor (Internal Marker) (AID 2282974); conditions: HepG2 Attagene TRANS-FACTORIAL M19 internal marker reporter
Description: ATG_TRANS is a cell-based, multiplexed-readout assay that uses HepG2, a human liver cell line, with measurements taken at 24 hours after chemical dosing in a 24-well plate.ATG_M_19_TRANS is one of 30 assay component(s) measured or calculated from the ATG_TRANS assay. It is designed to make measurements of mRNA induction, a form of inducible reporter, as detected with fluorescence intensity signals by Reverse transcription polymerase chain reaction (RT-PCR) and Capillary electrophoresis technology.Data from the assay component ATG_M_19_TRANS was analyzed into 1 assay endpoint. This assay endpoint, ATG_M_19_TRANS, was analyzed in the positive analysis fitting direction relative to DMSO as the negative control and baseline of activity. Using a type of inducible reporter, measures of mRNA for gain-of-signal activity can be used to understand the background control at the transcription factor-level as they relate to the gene . Furthermore, this assay endpoint can be referred to as a secondary readout, because this assay has produced multiple assay endpoints where this one serves a background control function. To generalize the intended target to other relatable targets, this assay endpoint is annotated to the background measurement intended target family, where the subfamily is internal marker.
Human liver HepG2 cells are transiently transfected with multiple reporter transcription units (MRTUs) in 6-well plates using FuGene 6 reagent (Roche; 3 ml FuGene/1 mg DNA). The MRTU constructs are regulated by a cis-regulating element (promoter). […] A major difference between the CIS and TRANS system is that in CIS activities of endogenous TFs are measured, whereas the TRANS assay evaluates changes in activities of exogenous, chimeric NR-Gal4 proteins. […] At the end of 24 hour incubation, total RNA was isolated using TriZol reagent (Invitrogen). The isolated RNA is then reverse-transcribed using oligo(dT) primer and Mo-MLV reverse transcriptase (Invitrogen) with DNAse I (Ambion) treatment for 30 min. The one-tenth of the produced cDNA was amplified by PCR using Taq DNA polymerase (Invitrogen) and two reporter sequence-specific primers. The PCR products were fluorescently labeled by primer extension with 6-arboxyfluorescein (6-FAM) 5'-labeled reporter sequence-specific primer (2 min at 95 C, 20 s at 68 C and 10 min at 72 C) and these products were digested with 5U of HpaI (New England Biolabs) for 2h at 37 C. The fragments were purified using Qiaquick PCR columns (Qiagen), analyzed on an ABI 3130xL genetic analyzer (Applied Biosystems) with peak positions identified by using a set of X-rhodamine (ROX)-labeled MapMarker1000 molecular weight standards (BioVentures). The raw capillary electrophoresis data was processed using Attagraph software (Attagene).

Question: With O=C(O)CCCCCCCCCCC(=O)O as the compound, how does the outcome read?
Answer: Its outcome is “inactive”.

Question: Which outcome does the source give for Cc1cccc(Nc2ccccc2C(=O)O)c1C here?
Answer: The outcome was “inactive”.

Question: With O=S(=O)(O)NC1CCCCC1 as the compound, how does the outcome read?
Answer: Its outcome is “inactive”.

Question: With NC(=O)c1ccccc1Cl as the compound, how does the outcome read?
Answer: The outcome was “inactive”.

Question: Which outcome does the source give for COc1ccc(Cl)cc1C here?
Answer: The outcome was “inactive”.

Question: With CCC(=O)OCCC(C)CCC=C(C)C (stereo not given) as the compound, how does the outcome read?
Answer: The outcome was “inactive”.

Question: For CCCCCCCCCCC(CO)CCCCCCCC (stereo not given), which outcome is on record?
Answer: Its outcome is “inactive”.

Question: Which outcome does the source give for CC(CCO)CCc1ccccc1 (stereo not given) here?
Answer: Its outcome is “inactive”.

Question: Which outcome does the source give for Fc1c(F)c(F)c(Br)c(F)c1F here?
Answer: Its outcome is “inactive”.

Question: Which outcome does the source give for CCCCCCOC(=O)CC here?
Answer: Its outcome is “inactive”.

Question: With Cc1cc(C2(c3cc(C)c(O)cc3C)OS(=O)(=O)c3ccccc32)c(C)cc1O as the compound, how does the outcome read?
Answer: Its outcome is “inactive”.

Question: Which outcome does the source give for Cc1c(Cl)c(=O)oc2cc(O)ccc12 here?
Answer: The outcome was “inactive”.

Question: With CC1CC(OC(=O)c2ccccc2O)CC(C)(C)C1 (stereo not given) as the compound, how does the outcome read?
Answer: The outcome was “inactive”.

Question: With NCCCCCCN as the compound, how does the outcome read?
Answer: The outcome was “inactive”.

Question: Which outcome does the source give for CNC(=O)Oc1ccc2c(c1)[C@]1(C)CCN(C)[C@@H]1N2C here?
Answer: The outcome was “inactive”.

Question: Which outcome does the source give for O=C(O)c1cn(-c2ccc(F)cc2)c2cc(N3CCNCC3)c(F)cc2c1=O here?
Answer: Its outcome is “inactive”.

Question: With COc1cccc(OC)c1 as the compound, how does the outcome read?
Answer: The outcome was “inactive”.

Question: With O=c1oc(=O)c2cc3c(=O)oc(=O)c3cc12 as the compound, how does the outcome read?
Answer: The outcome was “inactive”.

Question: Which outcome does the source give for CCC(C(=O)NC(N)=O)c1ccccc1 (stereo not given) here?
Answer: Its outcome is “inactive”.

Question: With C=C(C)[C@@H]1CCC2=CC(=O)C[C@@H](C)[C@]2(C)C1 as the compound, how does the outcome read?
Answer: The outcome was “inactive”.

Question: For Nc1cc([N+](=O)[O-])ccc1O, which outcome is on record?
Answer: The outcome was “inactive”.

Question: For CC(C)c1ccc(C(C)C)cc1, which outcome is on record?
Answer: Its outcome is “inactive”.

Question: With COC(=O)C1=C(C)NC(C)=C(C(=O)OCCN(C)Cc2ccccc2)C1c1cccc([N+](=O)[O-])c1 (stereo not given) as the compound, how does the outcome read?
Answer: The outcome was “inactive”.

Question: With CCCC[n+]1ccccc1 as the compound, how does the outcome read?
Answer: Its outcome is “inactive”.

Question: For Nc1ccc(F)c([N+](=O)[O-])c1, which outcome is on record?
Answer: Its outcome is “inactive”.

Question: With O=[N+]([O-])c1ccc(Nc2ccc(Nc3ccccc3)c(S(=O)(=O)O)c2)c([N+](=O)[O-])c1 as the compound, how does the outcome read?
Answer: Its outcome is “inactive”.

Question: For OCc1cccnc1, which outcome is on record?
Answer: Its outcome is “inactive”.

Question: With CC1CCC(C(C)CS)CC1S (stereo not given) as the compound, how does the outcome read?
Answer: Its outcome is “inactive”.

Question: Which outcome does the source give for CC(=O)O[C@H](CC(=O)[O-])C[N+](C)(C)C here?
Answer: Its outcome is “inactive”.

Question: For CCCCCCCCCCCCN(CCCCCCCCCCCC)CCCCCCCCCCCC, which outcome is on record?
Answer: The outcome was “inactive”.

Question: For OC1OC[C@@H](O)[C@H](O)[C@H]1O (stereo not given in full), which outcome is on record?
Answer: Its outcome is “inactive”.

Question: For NC(=O)Nc1ccc(Cl)cc1, which outcome is on record?
Answer: The outcome was “inactive”.

Question: For Clc1ccc(Cl)c(Cl)c1Cl, which outcome is on record?
Answer: The outcome was “inactive”.

Question: With CN1Cc2c(N)cccc2C(c2ccccc2)C1 (stereo not given) as the compound, how does the outcome read?
Answer: The outcome was “inactive”.

Question: Which outcome does the source give for CC(C)=CCO here?
Answer: The outcome was “inactive”.

Question: With CCc1ccc(C=O)cc1 as the compound, how does the outcome read?
Answer: Its outcome is “inactive”.

Question: For O=S(=O)(O)c1cccc2c(S(=O)(=O)O)cccc12, which outcome is on record?
Answer: Its outcome is “inactive”.

Question: Which outcome does the source give for CC1=CCC(O)(C(C)C)CC1 (stereo not given) here?
Answer: Its outcome is “inactive”.

Question: Which outcome does the source give for CCCC(C)C=O (stereo not given) here?
Answer: Its outcome is “inactive”.

Question: Which outcome does the source give for CCC(C)(O)CCC=C(C)C (stereo not given) here?
Answer: The outcome was “inactive”.
